# Bioassay records as filed in PubChem BioAssay.
# HSF-1 act – increases HSF-1 driven luciferase reporter signal | NIH3T3-HGL HSF-1 luciferase reporter, MG132, 8 h; 100% = twice DMSO control signal | activation, % at 9 µM | hit rate 1.7% among 300,000 | AID 504408;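 active = mean replicate activation of at least 50% with a set share of replicates each reaching 50%; inconclusive = only one of those two conditions met; inactive = mean below 50% and too few replicates reaching it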;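 note: 0% = median of the neutral control wells and 100% = twice that signal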
# MITF TRPM1 HTS – MITF TRPM1 promoter activation in melanoma cells; SK-MEL-5 TRPM1-promoter luciferase, 24 h; % of positive control, neutral wells = 0; activation, % at 12.5 µM; hit rate 0.75% among 300,000;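 active = mean activation of at least 80% with every replicate also reaching 80%; inconclusive = mean reaches 80% but some replicate falls short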;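 note: 0% = neutral control wells and 100% = parthenolide positive control wells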
# Wnt bcat act – activates Wnt/beta-catenin signaling in a reporter cell assay; activator, plate reader; activation, % at 9.35 µM; hit rate 1.2% among 300,000; AID 743398; in the data active = activation above about 30%, passing the limit was not always enough; inconclusive = no clear call, values can overlap the other calls;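 note: 0% = neutral control wells and 100% = positive control wells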
# esBAF inh – inhibitors of esBAF chromatin remodeling in mouse ES cells; Bmi1-luciferase knock-in reporter, 24 h; 100% = twice the neutral-well signal; reporter increase, % at 12.5 µM; hit rate 2% among 350,000; in the data active = activation above about 40%; inconclusive = no clear call, values can overlap the other calls;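 note: 0% = median of the plate's neutral control wells and 100% = double that signal; a rise in the Bmi1 reporter signal indicates esBAF inhibition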
# HSF1 inhib – HSF1 inhibition; NIH3T3-HGL HSE-luciferase, MG132-induced, luminescence 8 h; stronger effect = lower value; AID 2098; hit rate 0.77% among 300,000; activity change, negative = inhibition, % at 7.5 µM (by protocol);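 active = more than half of replicate wells show activity change below -50%, luminescence cut by over half; inconclusive = some wells, but at most half, below -50%; inactive = no replicate well below -50%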;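 note: luciferase reports HSF-1 transcriptional activity via heat shock element; 0% = median of DMSO wells and -100% = zero luminescence signal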
# * hit, by the source's call; ? = inconclusive; . = no result shown. Sampled rows, rich in hits. Any-hit rate of the full collection: about 3.9%.
SMILES,HSF-1 act,MITF TRPM1 HTS,Wnt bcat act,esBAF inh,HSF1 inhib
COc1ccc(S(=O)(=O)N(C)C[C@@H]2Oc3ccc(NC(=O)Nc4ccc(F)cc4)cc3CC(=O)N([C@@H](C)CO)C[C@@H]2C)cc1,.,.,.,4,.
N#C[C@@H]1[C@H](c2ccc(C#CC3CCCC3)cc2)[C@@H](CO)N1S(=O)(=O)c1ccccc1,.,.,.,-6,.
N/C(Cc1ccc([N+](=O)[O-])cc1)=N\OC(=O)Cc1ccccc1,4,-13,3,.,1
O=C(NCCO)c1ccc(Oc2ccc(C(F)(F)F)cc2[N+](=O)[O-])cc1,-10,4,.,-12,0
C[C@H](CO)N1C[C@H](C)[C@H](CN(C)C(=O)c2ccc3c(c2)OCO3)Oc2cc(C#Cc3ccccc3F)ccc2S1(=O)=O,.,.,.,15,.
Cc1ccc(C(=O)N/C(=C\c2ccc(-c3ccccc3[N+](=O)[O-])o2)C(=O)NCCCN2CCOCC2)cc1,58*,-54,0,7,20
Fc1ccc(-c2nc(-c3cccs3)[nH]c2-c2ccc(F)cc2)cc1,-14,-16,-1,.,-8
S=C(Nc1ccccc1)Nc1nc2ccccc2n1CCOc1ccc(Br)cc1,4,3,-9,-6,0
CCc1noc(C)c1C(=O)OC(C)C(=O)c1c(C)[nH]c2ccccc12 (stereo unspecified),.,-13,47*,5,.
Cc1ccccc1S(=O)(=O)NCC[C@@H]1CC[C@@H](NC(=O)Nc2cccc(F)c2)[C@@H](CO)O1,.,.,.,11,.
COc1ccc(Nc2n[nH]c(C)c2[N+](=O)[O-])cc1,28,79,35*,.,15
CC(=O)Nc1nc2ccc(-c3nc4ccccc4o3)cc2s1,26,18,79*,.,9
O=C(Oc1ccc(Cl)cc1)N1CCOCC1,1,1,0,16,-9
COCC(=O)N1[C@@H](CO)[C@H](c2ccccc2)[C@@H]1CN(C)C(=O)c1cccnc1,.,.,.,-1,.
CC1CCc2sc(C(=O)NCC(C)(C)N3CCOCC3)cc2C1 (stereo unspecified),24,1,-2,.,4
CC(=O)Oc1ccc([C@@H]2COc3c(ccc4c3C=CC(C)(C)O4)C2)c(OC(C)=O)c1,33,49,30,50*,20
N/N=C(/Cc1nc2ccccc2[nH]1)c1ccc([N+](=O)[O-])cc1,34,25,38*,.,24
O=[N+]([O-])c1ccc(N=Nc2c(O)[nH]c3ccc(F)cc23)cc1,28,41,20,73*,9
O=C(Nc1ccccc1)N1CCCC2CCCCC21 (stereo unspecified),29,61,-2,52*,11
COC(=O)c1sccc1NC(=O)Nc1ccc(F)cc1,70*,5,-3,.,28
COc1cccc(/C=N/NC(=O)CN(C)S(=O)(=O)c2ccccc2)c1OC,.,42,13,56*,.
CCOc1ccc(CNS(=O)(=O)c2cc(CN3C(=O)c4cccnc4C3=O)ccc2OC)cc1,-5,-8,-3,2,-1
OC1=C(O)c2nc3cc(F)ccc3nc21,.,.,3,-5,1
O=C(C[C@@H]1C[C@H]2c3cc(NC(=O)Cc4ccncc4)ccc3O[C@H]2[C@H](CO)O1)NCc1ccc2c(c1)OCO2,.,.,.,0,.
C[C@@H]1CN([C@H](C)CO)S(=O)(=O)c2ccc(-c3cncnc3)cc2O[C@H]1CN(C)C(=O)CC1CC1,.,.,.,-2,.
SMILES,HSF-1 act,MITF TRPM1 HTS,Wnt bcat act,esBAF inh,HSF1 inhib
CC(C)(C)NC(=O)/C=C/c1ccc(C(F)(F)F)cc1,12,11,77*,.,10
O=S(=O)(c1ccc(NC(=S)NN=Cc2ccccc2O)cc1)N1CCCCC1,.,.,67*,.,.
CO[C@H]1CN(C)C(=O)c2cc(NC(=O)C3CC3)ccc2OC[C@H](C)N(CCc2ccccc2)C[C@H]1C,.,.,.,3,.
Cc1cc(SCC(=O)N/N=C/c2ccc(O)c(O)c2)c(C)cc1Br,63*,-23,.,10,41
COC(=O)c1cc(-c2c(C)nn(-c3ccccc3)c2C)n[nH]1,0,29,.,64*,10
CC1(C)CC(=O)c2cnc(N3CCc4ccccc43)nc2C1,-25,.,39*,.,-12
O=C(N/N=C/c1ccc(OCc2ccccc2)cc1)c1cccs1,43,55,.,48*,22
O=C(Nc1ccccc1)Nc1ccccn1,38,74,.,45*,20
O=C(NCc1ccccc1)c1noc2c1CCCC2,10,10,.,23,11
CCN(CC)CCCNC(=O)C1CCN(C(=O)c2oc3cc4sc(N(C)C)nc4cc3c2C)CC1,-11,44,7,7,3
COc1ccc(NC(=O)N(C)C[C@H]2Oc3c(NS(C)(=O)=O)cccc3C(=O)N([C@H](C)CO)C[C@@H]2C)cc1,.,.,.,1,.
CCCc1nc(SCC(=O)Nc2cc(C)on2)c2ccccc2n1,106*,.,-3,11,54
CCCNC(=O)N(C)C[C@@H]1Oc2ncc(C#CC3(O)CCCC3)cc2C(=O)N([C@H](C)CO)C[C@H]1C,.,.,.,2,.
CC(=O)Nc1nnc(COc2ccc(Cl)cc2)s1,14,100*,-1,?,19
O=C(NCC(=O)N1CCN(c2ccccc2)CC1)c1ccc(Br)o1,7,4,-1,.,1
Cc1nc(N2CCC(C)CC2)c2c(C)c(C(=O)Nc3ccc(C(F)(F)F)cc3)sc2n1,8,-13,-5,.,3
COc1ccc(S(=O)(=O)N[C@@H]2CC[C@@H](CC(=O)NCc3ccccc3F)O[C@@H]2CO)cc1,.,.,.,-3,.
O=C(O)c1nccnc1C(=O)NCCc1c[nH]c2ccccc12,-5,-2,-2,-2,2
C[C@H]1CN([C@@H](C)CO)S(=O)(=O)c2ccc(-c3cccc(C#N)c3)cc2O[C@@H]1CN(C)C,.,.,.,-1,.
O=C(Nc1ccccc1)C(=O)Nc1cccnc1,49,33,41*,2,17
CCCC(=O)Nc1ccc2c(c1)OC[C@@H](C)N(Cc1ccc(-c3ccccn3)cc1)C[C@@H](C)[C@@H](OC)CN(C)C2=O,.,.,.,-3,.
CCOC(=O)c1c[nH]n(-c2ccc(C)cc2)c1=O,-8,15,5,52*,-7
COc1cc(C=O)ccc1OC(=O)c1ccncc1,1,5,1,.,-2
COCC(=O)N1[C@H](CO)[C@@H]2c3ccccc3N(C(=O)c3cccc(OC)c3)C[C@@H]21,.,.,.,-1,.
CCCCn1c(SCC(=O)Nc2ccc(OC)cc2)nc2ccc(N3CCOCC3)cc2c1=O,-40,.,.,2,-27
O=C(CSc1nnnn1Cc1ccccc1)NC1CCCCC1,7,-16,-2,.,-3
Cc1ccsc1-c1nc(-c2ccccc2)c(-c2ccccc2)[nH]1,5,.,53*,-3,-5
O=C(Nc1nc2ccc(F)cc2s1)c1cccs1,80*,46,57*,.,35
